Source: ChEMBL document CHEMBL3988442, “University of Dundee, Small-Polar-MMV Screening Library” (2021)

Assays:
[1] = target: T1, Aspartate--tRNA(Asp/Asn) ligase (Mycobacterium tuberculosis (strain ATCC 25618 / H37Rv)) (UniProt P9WFW3); experiment: Assay for Asp RNA synthetase-1 from Mycobacterium tuberculosis; type: functional; set-up: scale not given: direction of the effect not stated beside the values; conditions: 30 µM; further: in the data most compounds retested in dose-response had high values
T1 sequence (whole entry): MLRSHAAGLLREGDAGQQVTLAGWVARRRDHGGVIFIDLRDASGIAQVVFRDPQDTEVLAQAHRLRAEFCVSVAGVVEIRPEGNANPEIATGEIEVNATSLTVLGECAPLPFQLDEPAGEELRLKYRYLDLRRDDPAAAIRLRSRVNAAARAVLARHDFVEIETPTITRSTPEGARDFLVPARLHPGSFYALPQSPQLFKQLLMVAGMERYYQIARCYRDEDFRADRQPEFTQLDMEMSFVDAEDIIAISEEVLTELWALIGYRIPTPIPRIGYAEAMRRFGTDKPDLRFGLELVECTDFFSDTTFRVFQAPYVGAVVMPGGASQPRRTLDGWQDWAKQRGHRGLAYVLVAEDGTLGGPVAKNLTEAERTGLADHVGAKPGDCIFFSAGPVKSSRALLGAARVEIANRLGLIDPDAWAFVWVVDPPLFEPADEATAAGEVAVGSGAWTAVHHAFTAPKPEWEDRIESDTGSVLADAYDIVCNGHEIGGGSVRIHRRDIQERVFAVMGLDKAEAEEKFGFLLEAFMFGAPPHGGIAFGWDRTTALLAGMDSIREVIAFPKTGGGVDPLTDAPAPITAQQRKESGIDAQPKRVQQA

[2] = target: Shiga toxin 2 (Escherichia coli O157:H7) (UniProt P09385+P09386); experiment: E. coli 0.157:H7 Shiga Toxin SOP - stx2 screening assay; type: functional; set-up: scale not given: direction of the effect not stated beside the values; conditions: 30 µM

Row | SMILES | Percent Effect [1] [%] | Percent Effect [2] [%]
1 | O=C(NCCNc1ncccn1)Nc1cc(C(F)(F)F)c[nH]c1=O | -1.25 | 3.13
2 | COCCO[C@H]1CCN(C(=O)c2ccno2)[C@H]1Cc1cnn(C)c1 | -3.56 | -13.7
3 | COCc1c(C(=O)O)nnn1Cc1cccc(C(F)(F)F)c1 | -5.23 | -31
4 | Cc1cc(CC(=O)NCc2ccnc(OCC(F)(F)F)c2)no1 | -6.06 | 21
5 | COc1ncccc1NC(=O)NC1CCOc2ccccc21 (stereo unspecified) | -3.76 | -5.5
6 | CCN1CCN(C2CCN(Cc3nc4ccccc4o3)CC2)C1=O | 12.7 | 21.6
7 | Cc1nc(CN2CCCC(CCNS(C)(=O)=O)C2)c[nH]1 (stereo unspecified) | -4.89 | 13
8 | Cc1cccc(OCCC(=O)N(C)CCNS(C)(=O)=O)c1C | 0.299 | 6.1
9 | O=C(CC1CCCO1)NCc1ccccc1Cn1cncn1 (stereo unspecified) | -3.17 | 31.5
10 | CC(c1ccccc1)n1c(SCC(=O)O)nnc1-c1ccccc1Cl (stereo unspecified) | 1 | 2.71
11 | Cc1cncc(C(=O)N2Cc3ccccc3C3(CCN(C)CC3)C2)c1 | -2.03 | -1.24
12 | CCn1c(Cn2cncn2)nnc1C1CCN(Cc2ccc(C)o2)CC1 | -3.48 | 18.7
13 | CNC(=O)[C@H]1C[C@@H]2CN(S(=O)(=O)c3ccccc3)C[C@@H]2N1C(C)=O | 2.08 | -6.09
14 | CN(C)C(=O)N1C[C@@H]2COC[C@]2(CNS(C)(=O)=O)C1 | -0.382 | -0.0161
15 | Cc1cc(C)n(C2CCCN(C(=O)c3cc(C4CC4)on3)C2)n1 (stereo unspecified) | -7.81 | -32.5
16 | O=C(NCc1nnc2n1CCCC2)N(Cc1ccccc1F)C1CC1 | -1.44 | 7.01
17 | Cn1cc(CN2CCOC3(CCCN(C(=O)c4ccco4)C3)C2)cn1 (stereo unspecified) | -0.297 | -4.96
18 | O=C(CC1CC1)N1CCn2cc(Cn3cncn3)nc2C1 | 3.1 | -11.8
19 | O=C(NCCN1CCOCC1)c1cc(-c2ccc3c(c2)CCO3)n[nH]1 | 2.35 | -67.8
20 | O=C1CC2(CCN(CC3CC3)C2)CN1c1cccc(F)c1 (stereo unspecified) | 0.607 | -32.8
21 | O=C(CN1CCOC(Cn2cccn2)C1)Nc1nncs1 (stereo unspecified) | -1.58 | -15.4
22 | Cc1nn(C)c(C)c1C1CCCN1Cc1nc(C2CC2)no1 (stereo unspecified) | -10.2 | -15.8
23 | COc1cccc(CNC(=O)N2CCN(Cc3cc(C)on3)CC2)c1 | -2.94 | 4.64
24 | Cn1cnnc1C1CCCN(C(=O)NCCc2ccccc2F)C1 (stereo unspecified) | -6.03 | 15.6
25 | Cc1ccc(-c2cc(N)c(=O)n(CC(=O)NCC3CC3)n2)s1 | 4.48 | 3.54
26 | Cn1ccnc1CN1CCC2(CC1)CN(CC1CC1)C(=O)CO2 | 2.11 | -17.7

Row | SMILES | Percent Effect [1] [%] | Percent Effect [2] [%]
27 | CC(C)c1cc(NC(=O)c2ccc(C(=O)NC(C)(C)C)cc2)[nH]n1 | -0.941 | -39.3
28 | CCN1CC2(CC1=O)CN(C(C)=O)CCN(C(=O)c1ccco1)C2 (stereo unspecified) | -3.81 | -35.2
29 | O=C1CCc2cc(C(=O)NCc3ccc(-n4cncn4)nc3)ccc2N1 | -5.04 | 3.55
30 | COc1cccc(S(=O)(=O)NC(=O)COC2CCCC2)c1 | 2.03 | -4.79
31 | COCCO[C@@H]1C[C@H]2CN(C(=O)c3cnccn3)CCN2C1 | 6.43 | -13
32 | O=C(CN1CCC(c2cccc(F)c2)C1)NCC(F)(F)F (stereo unspecified) | -6.79 | 2.95
33 | Cc1cnn(CC2CN(Cc3cccc(C(=O)N(C)C)c3)CCO2)c1 (stereo unspecified) | 2.43 | -24.4
34 | COC(=O)Cn1c(=O)nc2n1C(=O)N(c1ccccc1)C2 | 1.18 | -22.6
35 | CCOCC(=O)N1C[C@@H]2COC[C@H](c3nc(C)no3)[C@@H]2C1 | 2.15 | -13.8
36 | Fc1ccc(CN2CCC(c3n[nH]c4nccnc34)CC2)cc1F | 0.372 | -8.59
37 | CCc1cnc2c(c1Nc1ccncc1)c(=O)n(C)c(=O)n2C | 0.918 | -8.05
38 | Cc1cc(C)n(C2CN(Cc3noc(-c4ccccc4)n3)C2)n1 | 4.04 | -51.5
39 | Cc1nc(CN2CCC(N(C)Cc3noc(C4CC4)n3)C2)oc1C (stereo unspecified) | 1.48 | -11
40 | O=C(NCc1cc[nH]n1)N(CCCO)C1CCc2ccccc21 (stereo unspecified) | 1.93 | 0.536
41 | Cc1nc(CN2CCOC(c3nc(C(C)C)n[nH]3)C2)oc1C (stereo unspecified) | 0.999 | -9.33
42 | CC(OCC(F)(F)F)C(=O)Nc1ccc(-n2cncn2)nc1 (stereo unspecified) | -0.432 | 13.4
43 | Cc1nc(C)c(C(=O)NCCNC(=O)Cc2ccccc2)s1 | -1.6 | 11.1
44 | CC1COCCN1Cc1nc(-c2cccc(Br)c2)no1 (stereo unspecified) | 4.5 | 32
45 | Cc1nc(C(=O)N2CCc3c(nc(-c4ccncc4)[nH]c3=O)C2)cs1 | 0.783 | 13.5
46 | O=C(CCCOCc1ccccc1)N1CCCC1c1ccccn1 (stereo unspecified) | -1.14 | -0.85
47 | O=C(CCOCc1ccccc1)N1CCCC1c1noc(C2CC2)n1 (stereo unspecified) | 14.9 | 22.2
48 | O=C(Cc1ccsc1)NCC1OCCc2cn(CC3CC3)nc21 (stereo unspecified) | 1.47 | -11.5
49 | CCC(=O)N(C)C1CCN(Cc2ncc(C)c(OC)c2C)CC1 | -0.759 | -19.9
50 | CN1CCc2onc(CNc3ncccn3)c2C1 | 6.7 | -1.52
51 | Cc1cc(C2CCCN(C(=O)c3cnccn3)C2)ccn1 (stereo unspecified) | -0.521 | -14.3
52 | COc1ccc(-c2nc(CN3CCN(CCO)CC3)co2)cc1 | -0.607 | -96.9

Row | SMILES | Percent Effect [1] [%] | Percent Effect [2] [%]
53 | COc1ccc(C(C)NC(=O)Cn2ccc(=O)n(C)c2=O)cc1OC (stereo unspecified) | 2.15 | -8.59
54 | Cc1ccc(CN(C)C(=O)CN2CCCC2Cn2cccn2)o1 (stereo unspecified) | -1.15 | -15.7
55 | CCc1[nH]ncc1C(=O)N1CCCN(Cc2cnn(C(C)C)c2)CC1 | 6.41 | 9.14
56 | CCN(CCC(F)(F)F)C(=O)Nc1cccc(N2CCOCC2)c1 | 1.08 | -51.5
57 | Cn1ccc(CN2CCC(OCCc3ccccc3)CC2)cc1=O | 2.67 | 8.32
58 | c1cnc(N2CCC3(CCN(Cc4ccncc4)CC3)CC2)nc1 | -2.46 | 1.18
59 | O=C(N[C@@H]1CN(c2ncccn2)C[C@@H]2CCCO[C@@H]21)c1cnccn1 | 4.51 | -15.4
60 | Cc1nsc(C(=O)N2CCc3ccccc3C2)n1 | -2.11 | -13.9
61 | O=C(NCc1nn(-c2ccccc2)c2c1CCC2)NC1CC1 | 1.63 | 9.96
62 | Cc1ccc(CN2CC[C@H]3OCC[C@@H](C(=O)NC4CC4)[C@@H]3C2)o1 | 4.6 | -6.37
63 | Cc1cc(S(=O)(=O)N2CCc3ccc(F)cc32)cc(C(=O)O)c1C | 2.1 | -5.86
64 | Cc1noc(C)c1CCC(=O)N1CCCN(Cc2cscn2)CC1 | -0.789 | 27.4
65 | Cc1noc([C@@]23CCO[C@@H]2CCN(C(=O)C2CCOCC2)C3)n1 | 0.117 | -4.33
66 | Cc1c(C(=O)NC(CN2CCCC2=O)c2ccccc2)cnn1C (stereo unspecified) | -1.08 | 34
67 | O=C(c1cccc(CNS(=O)(=O)c2ccccc2F)c1)N1CCCC1 | 5.13 | 22.1
68 | Cc1cnc(CN(C)C2CCN(CC(=O)Nc3c(C)n[nH]c3C)C2)o1 (stereo unspecified) | -2.74 | -14.3
69 | CN(C)CCCNC(=O)CNC(=O)N1CCc2c([nH]c3ccccc23)C1 | 4.82 | -42.4
70 | CCOC(=O)NC(CNC(=O)c1ncccn1)CC(C)C (stereo unspecified) | 6.25 | 4.71
71 | COc1ccc(COCC(O)CNC(=O)c2cccnc2)cc1 (stereo unspecified) | -1.27 | -12.2
72 | O=C(CCCOc1ccc(F)cc1F)N1CCCC1Cn1cccn1 (stereo unspecified) | -7.61 | 17.6
73 | Cc1nc(C2CCCN(C(=O)c3ccco3)C2)no1 (stereo unspecified) | -1.47 | -1.79
74 | COc1cccc(CNC(=O)CN2CCCCC2Cn2cccn2)c1 (stereo unspecified) | 0.922 | 20.3
75 | Cc1noc(C)c1CN1CCN(Cc2nccn2C)C(C)C1 (stereo unspecified) | -3.74 | 1.27
76 | COc1ccc(CN(C)C(=O)CCc2c(C)nc(C)[nH]c2=O)cc1OC | -5.24 | -6.32
77 | CC(=O)N1CCC(c2nccnc2Oc2ccccc2)CC1 | -0.819 | -5.88
78 | CCN(Cc1ccco1)C(=O)NCc1nnc2n1CCC2 | 0.859 | -4.02

Row | SMILES | Percent Effect [1] [%] | Percent Effect [2] [%]
79 | N#Cc1ccc(OCCOc2ccccc2C(=O)N2CCOCC2)cc1 | 8.62 | -58.2
80 | CN(Cc1nc(N)c2ccccc2n1)CC1CCCN1c1cccnn1 (stereo unspecified) | 4.61 | 24.7
81 | Cc1nnc(NCc2ccccc2Cl)c(C#N)c1C | 16.3 | 10.3
82 | Cc1nn(C)cc1-c1cc(C(F)(F)F)c2c(C)nn(CC(=O)O)c2n1 | 4.84 | 34.1
83 | CCN1CCN(C(=O)c2ccn(C)c(=O)c2)CC1 | 2.87 | -14.7
84 | O=c1ccc(-c2ccccc2F)nn1CCN1CCCS1(=O)=O | -1.45 | -0.28
85 | CN(Cc1cn2c(n1)CN(C1CCOC1)CC2)Cc1ccco1 (stereo unspecified) | 4.4 | -24.2
86 | CN(CCCOc1ccc(F)cc1)Cc1nc2c(cnn2C)c(=O)[nH]1 | -4.83 | 26.6
87 | CCn1c(C)nnc1CN(C)C1CCN(CCc2ccncc2)C1 (stereo unspecified) | 2.19 | 13.6
88 | CCC(NC(=O)C1CCN(S(C)(=O)=O)CC1)c1ccc(OC)c(C)c1 (stereo unspecified) | -5.17 | -11.6
89 | Fc1ccccc1CN1C[C@@H](OCc2ccncc2)[C@H]2OCCC[C@H]21 | 2.94 | -45.1
90 | Cc1cc(N(C)Cc2cc(C)on2)n2nc(C)c(C)c2n1 | 1.81 | -20
91 | Cc1nnc(NC(=O)NCc2ccc(N3CCN(C)CC3)nc2)s1 | 3.74 | 24.2
92 | CCc1noc(C(C)N2CCC(NC(=O)c3ccc(C)s3)CC2)n1 (stereo unspecified) | 5.23 | -30.1
93 | Cc1n[nH]c(C2CN(C(=O)Cn3ccccc3=O)CCO2)n1 (stereo unspecified) | -3.22 | 10.2
94 | Cc1cc(C[C@@H]2COC[C@H]2NCc2ccccc2C(F)(F)F)on1 | 2.34 | -7.33
95 | O=C(CN(Cc1cccnc1)CC1CCCO1)Nc1ccc(F)cc1 (stereo unspecified) | 5.92 | -3.06
96 | Cc1cccnc1NC(=O)NC(C)Cn1cccn1 (stereo unspecified) | -3.52 | 15.4
97 | Cc1cc(C)nc(CCNC(=O)[C@H]2CNC[C@@H](C(=O)N3CCCC3)C2)n1 | -2.14 | -37.4
98 | Cn1nc(CNC(=O)C2CCCC2)cc1C1CC1 | 0.0146 | -25.7
99 | O=C(O)C1CCCCN1C(=O)c1cccc(C(F)(F)F)c1 (stereo unspecified) | -1.94 | 33.5
100 | CS(=O)(=O)NCCNC(=O)C1(c2cccc(Cl)c2)CC1 | -2.17 | -2.54
101 | Cc1occc1C(=O)N1CCOCC2(CCN(Cc3nccs3)C2)C1 (stereo unspecified) | -0.802 | -26.4
102 | O=C(c1ccnnc1)N1C[C@H]2CCC[C@@]2(COCC2CCOCC2)C1 | 3.07 | -0.366
103 | Cn1cc(CN2CCCn3cnc(COCC4CC4)c3C2)cn1 | 1.66 | -1.47
